Measured potencies and affinities stand elsewhere.
Each compound was assayed on Staphylococcus aureus. Conditions: Concentration 20 uM; ASSAY_TEST Inhibition of Bacterial Growth; detection method Absorption (OD600); MEDIA CAMHB; plate type 384well; NBS; CORNING #3640; time 18 hr.

SMILES | Inhibition
CC[C@H](C)C(=O)O[C@H]1C[C@H](O)C=C2C=C[C@H](C)[C@H](CC[C@@H](O)C[C@@H](O)CC(=O)[O-])[C@H]21.[Na+] [PRAVASTATIN SODIUM] | 12.65%
CC1(C)O[C@@H]2C[C@H]3[C@@H]4C[C@H](F)C5=CC(=O)C=C[C@]5(C)[C@@]4(F)[C@@H](O)C[C@]3(C)[C@]2(C(=O)CO)O1 [FLUOCINOLONE ACETONIDE] | -31.13%
OCc1cc(C(O)CNCCCCCCOCCCCc2ccccc2)ccc1O (stereo unspecified) [SALMETEROL] | 15.16%
CCCNC(C)C(=O)Nc1ccccc1C.Cl (stereo unspecified) [PRILOCAINE HYDROCHLORIDE] | 16.77%
CCN(CC)CC(=O)Nc1c(C)cccc1C [LIDOCAINE] | 9.46%
O=C(NCCO[N+](=O)[O-])c1cccnc1 [NICORANDIL] | 13.24%
NC(=O)c1cnccn1 [PYRAZINAMIDE] | 14.57%
CN1CCN(CC/C=C2/c3ccccc3Sc3ccc(S(=O)(=O)N(C)C)cc32)CC1 [THIOTHIXENE] | 8.53%
CCCc1nc(C)c2c(O)nc(-c3cc(S(=O)(=O)N4CCN(CC)CC4)ccc3OCC)nn12.O=C(O)CC(O)(CC(=O)O)C(=O)O | 14.18%
CS(=O)(=O)O.Oc1ccc(C2CNCCc3c2cc(O)c(O)c3Cl)cc1 (stereo unspecified) [FENOLDOPAM MESYLATE] | 13.63%
CCOC(=O)[C@H](CCc1ccccc1)N[C@@H](C)C(=O)N1[C@H](C(=O)O)C[C@@H]2CCC[C@@H]21 | 17.44%

Reference: ChEMBL document CHEMBL4513141, “CO-ADD screening of NIH (USA) - Clinical Collection” (2021)
